# TROY signal inh – blocks TROY-dependent signaling in reporter cells | Q293 LMP1-TROYcd NF-kB luciferase reporter, 4 h | inhibition, % at 10 µM | 0.98% of 360,000 active | AID 1347056;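 active = compounds whose plate-normalised and pattern-corrected inhibition of the luciferase reporter signal at the single screening dose is 50% or more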
# C8 TRAIL sens – caspase-8 TRAIL sensitization. NB7+C8 cells + TRAIL, ATPlite viability luminescence. inhibition (viability loss, TRAIL sensitization), % at 10 µM. 1% of 360,000 active. AID 624354;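 active = compounds causing at least 50% loss of cell viability in the single-dose screen, relative to plate controls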
# HSP90 refold inh – HSP90 refolding inhibition in rabbit reticulocyte lysate; luciferase refolding luminescence, 3 h; inhibition, % at 5.6 µM; 0.91% of 290,000 active;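 active = inhibition above the screen-wide mean plus 3 SD, computed separately per campaign, cut at about 16% in these data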;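 note: 0% = DMSO wells and 100% = 60 µM geldanamycin wells; inhibitors lower the luminescence because luciferase stays unfolded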
# aSyn UTR inh – MLPCN primary screen, SNCA 5' untranslated region; alpha-synuclein 5'UTR reporter, inhibitor activity; inhibition, % (tested at 7.5 µM); 0.82% of 300,000 active; AID 1813; in the data active = inhibition above about 60%;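 note: H4 neuroglioblastoma cells stably carrying SNCA 5'UTR luciferase fusion; 0% = DMSO wells and 100% = positive control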
# HIF-2a inh – blocks HIF-2a reporter activity; 786-0 RCC cells HIF-2a reporter, luciferase luminescence, overnight; inhibition, % at 18.8 µM; 0.72% of 360,000 active; AID 624352;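 active = inhibition of the luminescence signal of 40% or more relative to plate controls, in a single-dose primary screen at 18.75 µM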
# TWEAK Fn14 block – inhibitors of TWEAK-Fn14 interaction signaling; TWEAK-stimulated Fn14 reporter cells, luciferase luminescence, 8 h; 2% of 360,000 active; AID 1159606; inhibition, % at 10 µM; in the data active = inhibition above about 50%
# * marks the source's active call; other numbers are inactive results; x = no result shown. The list is not random: actives were taken first. Their share in the collection is about 3.9%.
SMILES,TROY signal inh,C8 TRAIL sens,HSP90 refold inh,aSyn UTR inh,HIF-2a inh,TWEAK Fn14 block
O=C(O)CC(=O)Nc1ccc(Oc2ccc(C(F)(F)F)cn2)c(Cl)c1,-2,20,-2,65*,18,11
CNC(=O)c1sc(N2N=C3/C(=C/c4ccccc4)CCCC3C2c2ccccc2)nc1C (stereo not drawn),30,-9,1,-2,14,58*
N#Cc1cnc(Nc2nc3ccccc3o2)nc1-c1ccccc1,7,15,2,-72,-53,-3
CCc1nnc(NC(=O)c2nc(Cl)ccc2Cl)s1,-23,4,-3,0,-11,-6
O=C(CCN1C(=O)CSc2ccccc21)Nc1ccc(OC(F)(F)F)cc1,-21,3,x,x,7,-14
C[C@H]1CN([C@@H](C)CO)C(=O)CCCn2cc(nn2)CO[C@@H]1CN(C)C(=O)Nc1ccccc1F,6,10,x,x,6,-15
COc1ccc(C(C)(NC(C)=O)c2nc(/C=C/c3ccccc3)cs2)cc1 (stereo not drawn),7,-10,x,x,0,-9
CC(=O)N1C[C@H]2CON(C)[C@H]2C[C@H]1c1ccc(-c2cccnc2)cc1,-21,-4,x,x,-2,-1
Cc1cc2c(cc1C)NC(=O)CC(c1ccccc1)=N2,-51,21,x,x,-288,-7
COc1ccc(/C=C/c2cc(C(=O)O)c3ccccc3n2)cc1,-6,94*,2,81*,22,77*
CCN(CC)S(=O)(=O)c1cccc(-n2c(O)c(C=Nc3ccccc3C(=O)O)c3ccccc3c2=O)c1,42,-18,0,-58,3,53*
Cc1c(C(=O)NCc2ccccc2C(F)(F)F)sc(=O)n1Cc1ccc2c(c1)OCO2,-4,-24,x,x,-3,2
O=C(Nc1ccc(NC(=O)c2ccccn2)cc1)C(=O)Nc1ccc2c(c1)OCCO2,-5,-3,-1,-29,-15,-36
CCN(CC)CCCNC(=S)N1CCN(c2nc(-c3ccc(F)cc3)cs2)CC1,-7,13,-1,133*,-5,-11
COC(=O)C1=C(C)NC(C)=C(C(=O)OCC(C)C)C1c1ccccc1[N+](=O)[O-] (stereo not drawn),33,13,x,71*,25,47
COc1cccc(C(O)c2nc(-c3cnn(C)c3)cs2)c1 (stereo not drawn),-2,0,x,x,9,-5
O=C(C=P(c1ccccc1)(c1ccccc1)c1ccccc1)c1ccccc1-c1ccccc1C(=O)C=P(c1ccccc1)(c1ccccc1)c1ccccc1,31,49,x,x,95*,47
O=C(Nc1ccc(F)cc1)C(c1cc2ccccc2o1)N1CCN(c2cccc(C(F)(F)F)n2)CC1 (stereo not drawn),x,7,x,x,12,x
COC(=O)c1ccccc1S(=O)(=O)N1CCC(NC(=O)C(Cc2cccc(OC)c2OC)NC(C)=O)CC1 (stereo not drawn),8,14,1,2,15,2
CCOC(=O)[C@]12CCC=C1N(Cc1ccco1)C(=O)[C@H](CC(=O)N1CCCC1)C2,1,-22,x,x,4,-3
CSCCC(NC(=O)c1ccco1)C(=O)N1CCN(C(c2ccccc2)c2ccccc2)CC1 (stereo not drawn),-15,19,x,x,9,-4
COc1ccc(/C=N/NC(=O)c2cccnc2)cc1CSc1nc2ccccc2s1,50*,-29,0,54,-23,52*
Cc1cccc(OCC(=O)Nc2nc3ccc([N+](=O)[O-])cc3s2)c1,59*,-17,2,-28,-29,1
N#CCc1ccc(-c2cccc3nccn23)cc1,0,0,x,x,10,12
C/C(=N\NC(=O)c1ccc(O)cc1)c1cccc(NC(=O)c2ccccc2C)c1,-14,63*,-1,-38,-54,-6
SMILES,TROY signal inh,C8 TRAIL sens,HSP90 refold inh,aSyn UTR inh,HIF-2a inh,TWEAK Fn14 block
COc1ccc(-c2cc(C(=O)OCC(=O)N3CCOCC3)c3ccccc3n2)cc1,-21,62*,x,x,-110,-48
O=C1c2cccc(NCCCNCCO)c2C(=O)c2cccc(NCCCNCCO)c21,-5,57*,x,x,48*,-8
COc1cc2ccnc(C=O)c2cc1OC,2,33,x,x,6,56*
O=C(O)CCN1C(=O)S/C(=C\c2cccnc2)C1=O,79*,16,0,9,3,-2
C[C@H]1CN([C@@H](C)CO)C(=O)c2cc(Br)cnc2O[C@H]1CN(C)Cc1ccccc1C(=O)O,2,5,x,x,10,-5
O=C1Nc2ccccc2N=C(c2ccccc2)C1N(C(=O)c1ccnc2ccccc12)c1ccccc1 (stereo not drawn),-9,-18,x,x,5,42
COc1ccccc1S(=O)(=O)N(C)C[C@@H]1OCc2cnnn2CCCC(=O)N([C@H](C)CO)C[C@@H]1C,-2,-17,x,x,3,15
COCc1nnc(NC(=O)c2sc3ccccc3c2Cl)s1,-42,26,1,-102,-195,-23
Cc1oc2c(c1C(=O)NCc1cccnc1)C(=O)c1ccccc1C2=O,x,x,16*,107*,x,x
CCOC(=O)CSc1nc(-c2ccncc2)ccc1C#N,-71,51*,-5,-138,-257,-10
COc1ccc2c(c1)c(CC(=O)OCC(N)=O)c(C)n2C(=O)c1ccc(Cl)cc1,54*,-2,-2,1,15,25
CCN1C(=O)C(CC(=O)NCCc2ccccc2)N(NC(=O)c2ccc(Br)cc2)C1=S (stereo not drawn),-10,-3,x,x,7,13
CC(=O)Nc1cc(-c2ccccc2Cl)cn2c(-c3ccc(S(C)(=O)=O)cc3)cnc12,8,3,x,x,13,-8
CC(C)C[C@@H](CO)N(Cc1ccccc1)S(=O)(=O)N(Cc1ccccc1)[C@H](CO)CC(C)C,52*,29,x,x,-5,24
O=C(c1ccc(O)c(Br)c1)c1cc(Br)ccc1O,50*,-10,x,x,-2,50
CC1CCC2(CC1)NC(=O)N(CC(=O)NC(=O)Nc1ccc3c(c1)OCCO3)C2=O (stereo not drawn),31,-14,4,-13,6,50*
Cc1ccc(N2CCN(C(C(=O)Nc3c(C)cccc3C)c3ccccc3OC(F)(F)F)CC2)cc1 (stereo not drawn),x,3,x,x,9,x
O=C(C[C@H]1CC[C@@H](NC(=O)C2CC2)[C@@H](CO)O1)NCc1ccccc1Cl,x,-2,x,x,7,x
O=C(N/N=C/c1ccccc1O)C1CC(=O)N(c2ccc(Cl)cc2)C1 (stereo not drawn),1,11,-8,83*,8,6
COc1ccc(NC(=O)c2cc(-c3cccc(OC)c3)on2)cc1,-11,7,-7,-51,-107,-6
COc1cc2[nH]c(=O)n(CCCCCC(=O)N3CC=C(c4ccccc4)CC3)c(=O)c2cc1OC,26,19,1,31,13,59*
Cc1cccc(C)c1NC(=O)C(c1ccccc1)N1CCN(c2ccc(C(F)(F)F)cn2)CC1 (stereo not drawn),16,12,x,x,3,23
CCOc1ccc(OCCC(=O)OCC(=O)N2CCN(c3ccc(OC)cc3)CC2)cc1,20,15,x,-4,5,-2
CC(=O)c1cccc(NC(=O)COC(=O)c2ccc(S(C)(=O)=O)c([N+](=O)[O-])c2)c1,45,4,-4,-52,14,64*
COc1ccc(C2CC(=O)C=C3c4ccc(OC)cc4CCC32)cc1 (stereo not drawn),-9,7,x,x,-30,-17
CC(C)C(=O)N1CCCC1(C)C(=O)Nc1ccccc1 (stereo not drawn),-6,10,x,x,3,16
Cc1cccc(NC(c2ccc(O)cc2)c2ccc3ccc(C)nc3c2O)n1 (stereo not drawn),8,-4,0,0,55*,14

# High-throughput results: PubChem, several laboratories
